Potency and outcome data for 19 compounds are collected here from PubChem BioAssay (NCATS).

The target in test [1] is Luciferin 4-monooxygenase (Photinus pyralis) (UniProt P08659). In words: Biochemical firefly luciferase enzyme assay for NPC (AID 624030).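 Note: purified P. pyralis luciferase at 10 nM with luciferin and ATP substrate; nearly all actives have a fitted effect of over 70% in size.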 A digest of the protocol:
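Direct inhibition of firefly luciferase enzyme (10 nM final, 50 mM Tris Acetate) assessed by luminescence within 5 minutes. Percent activity scaled between DMSO and PTC124 positive control, with concentration-effect curves classified by fit quality and response.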

Test [2] deals with 3',5'-cyclic-AMP phosphodiesterase 4B (Homo sapiens) (UniProt Q07343). The test is described as follows: qHTS Assay for Inhibitors of PDE-IV (AID 607; active = well fitted activation curve with a large enough effect in the main read-out, with a control signal flat, not every such curve was filed as active). The procedure, abridged:
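The readout is membrane depolarisation from a cAMP-sensing CNG channel, detected with a potential dye at ex 535/em 590. Cells were HEK293-derived (endogenous PDE-IV) at 1000 cells/well, titrated up to 22.9 uM final.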

The target of test [3] is Vitamin D3 receptor (Homo sapiens) (UniProt P11473). In words: qHTS for Inhibitors of the vitamin D receptor (VDR): Hit Validation in Primary Screen (AID 602199). Note: potency is the fitted concentration of half-maximal effect. To be noted: VDR-coactivator inhibition assay, qHTS confirmation. The procedure, abridged: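 With 800 nM VDR and 5 uM LG19078 agonist present, compounds were incubated 2 h at ambient temperature with Alexa 647-labelled SRC2-3. Displacement was read as polarization at 620/688 nm.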
Chain of Vitamin D3 receptor (Homo sapiens) (P11473 whole entry, looked up): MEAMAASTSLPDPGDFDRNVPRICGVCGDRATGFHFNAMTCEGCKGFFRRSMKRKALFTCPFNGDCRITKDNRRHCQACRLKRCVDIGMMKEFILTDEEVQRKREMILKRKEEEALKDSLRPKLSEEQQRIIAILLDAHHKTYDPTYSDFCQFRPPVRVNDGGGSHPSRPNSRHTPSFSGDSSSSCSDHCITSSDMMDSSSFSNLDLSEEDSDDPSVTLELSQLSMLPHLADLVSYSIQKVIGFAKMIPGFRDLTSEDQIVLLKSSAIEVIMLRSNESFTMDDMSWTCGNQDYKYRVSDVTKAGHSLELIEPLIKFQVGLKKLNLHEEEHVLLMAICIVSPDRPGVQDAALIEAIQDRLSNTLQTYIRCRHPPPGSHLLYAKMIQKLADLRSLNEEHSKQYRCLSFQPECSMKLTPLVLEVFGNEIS

The target is the same in test [4]. The test is described as follows: qHTS for Inhibitors of the vitamin D receptor (VDR): Hit Validation using a Beta-Lactamase Assay (AID 602202). A digest of the protocol:
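Beta-lactamase reporter read-out (447 nm emission of cleaved FRET substrate, 2 h) after 18 h compound exposure of HEK293 cells carrying a VDR-GAL4 fusion and UAS reporter, stimulated with LG190178.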
For orientation: Quantitative high-throughput screening tests each substance at several concentrations.

Test [5] is described as follows: qHTS for Inhibitors of the vitamin D receptor (VDR): Hit Validation using a Cytotoxicity Assay (AID 602204). Note: nearly all actives have a fitted effect of over 75% in size. A digest of the protocol: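 First, 20,000 cells are dispensed per well. Next comes a 4 h incubation, then compound addition and an 18 h incubation. Finally, ATP-based luminescent reagent is added and plates are read after 30 min.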
For test [6], the target named is Cytochrome P450 3A4 (Homo sapiens) (UniProt P08684). In words: qHTS Assay for Activators of Cytochrome P450 3A4 (AID 885). Note: nearly all actives have a fitted effect of over 65% in size. A digest of the protocol: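 Steps: enzyme/substrate mix dispensed; compound added, 10 min RT; NADPH regeneration solution added, 60 min RT; luciferin detection buffer stops reaction; 20 min later luminescence measured.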
Chain of Cytochrome P450 3A4 (Homo sapiens) (P08684 whole entry, looked up): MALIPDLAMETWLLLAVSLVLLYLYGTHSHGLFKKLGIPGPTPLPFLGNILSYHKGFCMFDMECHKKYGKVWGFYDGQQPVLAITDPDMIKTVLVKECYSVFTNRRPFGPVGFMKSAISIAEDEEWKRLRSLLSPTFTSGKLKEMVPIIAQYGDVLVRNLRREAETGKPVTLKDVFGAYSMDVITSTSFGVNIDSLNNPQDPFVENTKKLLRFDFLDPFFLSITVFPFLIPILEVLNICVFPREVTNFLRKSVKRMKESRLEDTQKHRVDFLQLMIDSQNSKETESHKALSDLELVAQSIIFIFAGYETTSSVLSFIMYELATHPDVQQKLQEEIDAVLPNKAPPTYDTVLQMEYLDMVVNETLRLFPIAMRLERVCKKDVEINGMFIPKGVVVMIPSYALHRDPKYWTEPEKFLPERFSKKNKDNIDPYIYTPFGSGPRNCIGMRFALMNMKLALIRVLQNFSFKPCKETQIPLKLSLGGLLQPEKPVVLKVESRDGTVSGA
Test [7] is described as follows: Cell Viability - LYMP2-025 (AID 976). The procedure, abridged:
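Human lymphoblastoid LYMP2-025 cells (2500/well) were pre-incubated 5 hr at 37 C, then treated with compounds for 24 hr at 37 C in complete medium. Viability was read as intracellular ATP by CellTiter-Glo luminescence; AC50 from Hill fits.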

Test [8] can be described thus: S16 Schwann cell PMP22 intronic element beta-lactamase assay (AID 624044; calls by dose curve; note: nearly all actives have a fitted effect of over 15% in size; note: potency is the fitted concentration of half-maximal effect). Particulars: S16 rat Schwann cells, PMP22 element beta-lactamase FRET, 24 h; ratio activity, negative = inhibition: at 38.3 µM (top of the series). A digest of the protocol: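 Rat S16 Schwann cells with beta-Lac driven by a PMP22 intronic element, compound-treated 24 h at 37 °C. LiveBLAzer FRET B/G read: 460 nm normalized to potassium clavulanate vs DMSO; 535 nm FRET as viability; concentration-effect curves classified.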

Test [9] is described as follows: S16 Schwann cell viability assay (CellTiter-Glo assay) (AID 624031). Note: potency is the fitted concentration of half-maximal effect; nearly all actives have a fitted effect of over 70% in size. A digest of the protocol: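 Cells were seeded at 500-750 per well in phenol red-free DMEM with 10% FBS and left overnight. Compounds or DMSO were pinned in, incubation ran 24 h at 37 °C/5% CO2, then CellTiter-Glo reagent was added and luminescence measured.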
In general terms: In ATP-based viability assays light output follows the ATP content of the culture.

A short description of test [10]: qHTS Assay for Identifying Gametocytocidal Compounds (AID 743244). Note: potency is the fitted concentration of half-maximal effect. Particulars: P. falciparum 3D7 stage III-V gametocytes, alamarBlue, 72 h; max response: stronger effect = lower value. The procedure, abridged: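 Late gametocytes (III–V), P. falciparum 3D7; 72 h drug, then 24 h alamarBlue; resazurin reduction read by fluorescence.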
Test [11] can be described thus: qHTS screen for small molecules that inhibit ELG1-dependent DNA repair: Hit Confirmation in Cell-Based Luciferin Assay (AID 624247). Note: potency is the fitted concentration of half-maximal effect. To be noted: cell-free firefly luciferase luminescence counter-screen, ViewLux. The procedure, abridged: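 Luciferin substrate reagent dispensed first, then compounds or DMSO vehicle pin-transferred, then luciferase enzyme added; luminescence read on a CCD-based plate reader.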

The target in test [12] is ATPase family AAA domain-containing protein 5 (Homo sapiens) (UniProt Q96QE3). The test is described as follows: HTS assay for small molecules that inhibit ELG1-dependent DNA repair in human embryonic kidney (HEK293T) cells expressing luciferase-tagged ELG1: Hit Confirmation (AID 624248). Note: potency is the fitted concentration of half-maximal effect; nearly all actives have a fitted effect of over 55% in size. Particulars: HEK293T ELG1-luciferase levels, luminescence; cells co-treated with 5-fluorouridine. A digest of the protocol: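 Suppression of ELG1-luciferase signal was read by ONE-Glo luminescence in HEK293T reporter cells after 16 h at 37 C co-treatment with compound and 5-fluorouridine as DNA-damaging agent.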
Chain of ATPase family AAA domain-containing protein 5 (Homo sapiens) (Q96QE3 whole entry, looked up, the tested form may be a part): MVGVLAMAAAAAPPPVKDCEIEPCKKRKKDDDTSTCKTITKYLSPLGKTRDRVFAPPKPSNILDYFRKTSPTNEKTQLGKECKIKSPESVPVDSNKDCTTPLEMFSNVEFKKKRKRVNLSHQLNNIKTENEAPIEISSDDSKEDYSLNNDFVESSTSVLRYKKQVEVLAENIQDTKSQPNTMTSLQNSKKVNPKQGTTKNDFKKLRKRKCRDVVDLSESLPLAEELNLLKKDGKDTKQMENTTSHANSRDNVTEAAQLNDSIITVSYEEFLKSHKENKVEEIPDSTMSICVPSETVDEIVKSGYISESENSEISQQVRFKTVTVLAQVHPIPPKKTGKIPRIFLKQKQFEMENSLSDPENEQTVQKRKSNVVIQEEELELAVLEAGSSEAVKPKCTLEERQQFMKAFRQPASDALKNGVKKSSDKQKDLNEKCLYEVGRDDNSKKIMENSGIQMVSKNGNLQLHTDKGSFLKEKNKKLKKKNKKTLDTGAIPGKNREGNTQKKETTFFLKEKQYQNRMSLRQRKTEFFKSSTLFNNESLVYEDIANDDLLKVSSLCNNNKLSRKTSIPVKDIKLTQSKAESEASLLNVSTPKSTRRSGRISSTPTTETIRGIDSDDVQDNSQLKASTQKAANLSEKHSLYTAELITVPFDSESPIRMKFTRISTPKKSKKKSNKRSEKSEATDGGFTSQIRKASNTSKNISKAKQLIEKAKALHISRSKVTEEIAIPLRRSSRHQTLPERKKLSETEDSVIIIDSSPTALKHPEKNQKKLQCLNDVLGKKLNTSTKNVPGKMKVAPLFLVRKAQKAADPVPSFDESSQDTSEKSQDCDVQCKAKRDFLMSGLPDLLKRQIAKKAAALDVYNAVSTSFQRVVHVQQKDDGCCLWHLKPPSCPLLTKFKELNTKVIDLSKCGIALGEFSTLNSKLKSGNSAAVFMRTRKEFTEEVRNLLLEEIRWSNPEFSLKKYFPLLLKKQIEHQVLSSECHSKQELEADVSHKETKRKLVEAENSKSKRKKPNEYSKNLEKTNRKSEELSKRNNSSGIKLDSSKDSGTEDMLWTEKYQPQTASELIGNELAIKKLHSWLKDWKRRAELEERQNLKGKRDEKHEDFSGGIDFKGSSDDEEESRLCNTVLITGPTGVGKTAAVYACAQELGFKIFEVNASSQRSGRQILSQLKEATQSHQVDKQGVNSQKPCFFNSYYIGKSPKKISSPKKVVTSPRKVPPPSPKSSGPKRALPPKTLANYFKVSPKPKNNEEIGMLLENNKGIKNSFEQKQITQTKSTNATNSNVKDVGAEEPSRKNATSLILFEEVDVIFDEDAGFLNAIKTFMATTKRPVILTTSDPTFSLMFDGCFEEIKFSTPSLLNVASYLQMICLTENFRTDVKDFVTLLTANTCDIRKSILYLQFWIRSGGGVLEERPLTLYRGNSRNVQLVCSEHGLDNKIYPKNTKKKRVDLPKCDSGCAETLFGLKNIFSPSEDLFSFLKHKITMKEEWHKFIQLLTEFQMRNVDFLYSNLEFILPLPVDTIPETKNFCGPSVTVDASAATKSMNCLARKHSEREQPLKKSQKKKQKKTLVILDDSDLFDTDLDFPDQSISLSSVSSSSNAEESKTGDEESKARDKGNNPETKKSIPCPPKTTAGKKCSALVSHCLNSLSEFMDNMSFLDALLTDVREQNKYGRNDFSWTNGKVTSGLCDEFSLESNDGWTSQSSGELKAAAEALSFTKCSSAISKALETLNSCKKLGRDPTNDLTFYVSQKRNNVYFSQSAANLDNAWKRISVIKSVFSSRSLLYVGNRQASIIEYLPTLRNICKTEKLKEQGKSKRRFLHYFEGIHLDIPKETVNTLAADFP

Test [13] has the same target. The test is described as follows: qHTS screen for small molecules that inhibit ELG1-dependent DNA repair in human embryonic kidney (HEK293T) cells expressing luciferase-tagged ELG1: Hit Confirmation using MMS Stimulated ELG1 (AID 624249). Note: potency is the fitted concentration of half-maximal effect; nearly all actives have a fitted effect of over 60% in size. To be noted: HEK293T luciferase-tagged ELG1 level. A digest of the protocol:
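Compounds are tested on HEK293T cells expressing ELG1-luc, co-treated with 10 µM MMS (final), for 16 h before luminescence readout with Amplight.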

The nature of test [14]: qHTS screen for small molecules that inhibit ELG1-dependent DNA repair: Hit Confirmation with MMS Viability (AID 624251). Note: potency is the fitted concentration of half-maximal effect; nearly all actives have a fitted effect of over 60% in size. Particulars: Cell viability with MMS. A digest of the protocol:
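Under 10 µM MMS, compounds were tested on ELG1-luc HEK293T cells seeded at 2,000 cells/well; survival was determined by CellTiter-Glo luminescence 16 h post-addition.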

In test [15] the target is Luciferin 4-monooxygenase (Photinus pyralis) (UniProt P08659). The test is described as follows: qHTS screen for small molecules that inhibit ELG1-dependent DNA repair: Hit Confirmation in Biochemical Luciferin Assay (AID 624253). A digest of the protocol:
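Counter-screen against purified firefly luciferase: substrate reagent dispensed first, then compound or DMSO by pintool, then luciferase enzyme added. Luminescence read on a CCD-based imager.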

For test [16], the target named is Guanine nucleotide-binding protein G(i) subunit alpha-1 (Homo sapiens) (UniProt P63096). The test is described as follows: qHTS Assay for Inhibitors of RGS12 GoLoco Motif Activity (Green Fluorophore) (AID 879).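 Note: negative values mean loss of peptide binding seen as reduced polarization.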 The procedure, abridged:
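Fluorescence polarization assay: 50 nM Gαi1 with 10 nM FITC-labeled RGS12 GoLoco peptide in 10 mM Tris pH 7.5, 150 mM NaCl, 0.1 mM GDP, 0.05% NP40, 10 min at room temperature with compound.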

In test [17] the target is Cytochrome P450 3A4 (Homo sapiens) (UniProt P08684). In words: qHTS Assay for Inhibitors and Substrates of Cytochrome P450 3A4 (AID 884). Note: potency is the fitted concentration of half-maximal effect; nearly all actives have a fitted effect of over 50% in size. The procedure, abridged:
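20 nM human CYP3A4 with 25 uM Luciferin-PPXE (at KM) in 200 mM KPO4, preincubated 10 min with compound; NADPH regeneration started a 60 min RT reaction. Luciferin detected by luminescence, normalized to 57 uM ketoconazole as full inhibition.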

For test [18], the target named is Alpha-galactosidase (Coffea arabica) (UniProt Q42656). The test is described as follows: Counterscreen for Glucocerebrosidase Inhibitors: qHTS Assay for Coffee Bean alpha-Galactosidase at pH 4.5 (AID 957). The procedure, abridged:
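Green coffee bean enzyme (2 nM final) was incubated with compounds (0.7 nM to 77 uM) and 4-methylumbelliferyl alpha-D-galactopyranoside (80 uM final) in 50 mM citric acid, 0.005% Tween-20, pH 4.5, 20 min at room temperature; AC50 from Hill fits.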
(In general: The purpose of a counterscreen is to sort out artefacts and off-target activity.)

The target is the same in test [19]. The test is described as follows: Counterscreen for Glucocerebrosidase Inhibitors: qHTS Assay for Coffee Bean alpha-Galactosidase at pH 5.9 (AID 998). The procedure, abridged: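 Compounds were titrated from 0.7 nM to 77 uM against green coffee bean alpha-galactosidase (2 nM) using 80 uM fluorogenic 4-methylumbelliferyl substrate. After 20 min at room temperature, reactions were stopped at pH 10 and read by fluorescence.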

A short description of test [20]: qHTS assay for small molecule activators of the nuclear factor-kappa B (NF-kB) signaling pathway (AID 651749; active = well fitted activation curve with a large enough effect in the signal ratio; the % refers to the signal ratio; note: potency is the fitted concentration of half-maximal effect). Particulars: NF-kB-bla ME-180 cells, beta-lactamase FRET ratio, 16 h; activation: stronger effect = higher value. The procedure, abridged: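 Stably transfected ME-180 line; NF-kB response element upstream of beta-lactamase. Treatment: compound or DMSO, 16 hr. Detection: fluorescent FRET substrate.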

Each structure is given as a SMILES string. Inconclusive results are not listed. The list shows a part of the results. Activity calls are given as the source filed them. Unless noted, calls come from the whole dose curve; as a rule, active = well fitted curve in the direction sought with a large enough effect; inconclusive = small, poorly fitted or top-dose-only effect, or another doubt; inactive = no such curve, though single readings can be large; an effect the other way counts as inactive or inconclusive.

Chain of Luciferin 4-monooxygenase (Photinus pyralis) (P08659 whole entry, looked up): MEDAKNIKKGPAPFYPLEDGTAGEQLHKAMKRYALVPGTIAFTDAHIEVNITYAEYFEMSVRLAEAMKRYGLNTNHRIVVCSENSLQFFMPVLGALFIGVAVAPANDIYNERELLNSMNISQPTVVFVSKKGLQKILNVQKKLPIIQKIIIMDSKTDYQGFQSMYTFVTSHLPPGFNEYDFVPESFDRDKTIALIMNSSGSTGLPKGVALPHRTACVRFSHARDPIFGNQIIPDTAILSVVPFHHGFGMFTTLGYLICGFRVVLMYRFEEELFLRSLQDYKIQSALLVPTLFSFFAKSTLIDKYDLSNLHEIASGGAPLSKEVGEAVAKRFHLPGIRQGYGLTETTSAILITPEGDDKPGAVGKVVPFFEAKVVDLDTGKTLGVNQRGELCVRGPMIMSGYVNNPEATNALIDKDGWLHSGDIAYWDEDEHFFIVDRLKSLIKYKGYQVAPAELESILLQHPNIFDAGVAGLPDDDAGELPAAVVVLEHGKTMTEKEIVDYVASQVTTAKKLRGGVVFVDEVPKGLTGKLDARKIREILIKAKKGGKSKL
Chain of Alpha-galactosidase (Coffea arabica) (Q42656 whole entry, looked up): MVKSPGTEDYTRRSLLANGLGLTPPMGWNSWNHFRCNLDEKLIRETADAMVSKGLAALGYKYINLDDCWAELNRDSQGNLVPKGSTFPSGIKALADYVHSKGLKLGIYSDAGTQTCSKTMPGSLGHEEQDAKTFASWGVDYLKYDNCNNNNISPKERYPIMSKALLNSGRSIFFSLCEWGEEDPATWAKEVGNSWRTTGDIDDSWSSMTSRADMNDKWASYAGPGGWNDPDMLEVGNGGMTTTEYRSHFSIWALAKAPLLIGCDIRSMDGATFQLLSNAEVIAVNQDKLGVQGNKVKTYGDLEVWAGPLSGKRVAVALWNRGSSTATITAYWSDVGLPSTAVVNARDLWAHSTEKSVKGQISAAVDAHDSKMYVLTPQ
Chain of 3',5'-cyclic-AMP phosphodiesterase 4B (Homo sapiens) (Q07343 whole entry, looked up): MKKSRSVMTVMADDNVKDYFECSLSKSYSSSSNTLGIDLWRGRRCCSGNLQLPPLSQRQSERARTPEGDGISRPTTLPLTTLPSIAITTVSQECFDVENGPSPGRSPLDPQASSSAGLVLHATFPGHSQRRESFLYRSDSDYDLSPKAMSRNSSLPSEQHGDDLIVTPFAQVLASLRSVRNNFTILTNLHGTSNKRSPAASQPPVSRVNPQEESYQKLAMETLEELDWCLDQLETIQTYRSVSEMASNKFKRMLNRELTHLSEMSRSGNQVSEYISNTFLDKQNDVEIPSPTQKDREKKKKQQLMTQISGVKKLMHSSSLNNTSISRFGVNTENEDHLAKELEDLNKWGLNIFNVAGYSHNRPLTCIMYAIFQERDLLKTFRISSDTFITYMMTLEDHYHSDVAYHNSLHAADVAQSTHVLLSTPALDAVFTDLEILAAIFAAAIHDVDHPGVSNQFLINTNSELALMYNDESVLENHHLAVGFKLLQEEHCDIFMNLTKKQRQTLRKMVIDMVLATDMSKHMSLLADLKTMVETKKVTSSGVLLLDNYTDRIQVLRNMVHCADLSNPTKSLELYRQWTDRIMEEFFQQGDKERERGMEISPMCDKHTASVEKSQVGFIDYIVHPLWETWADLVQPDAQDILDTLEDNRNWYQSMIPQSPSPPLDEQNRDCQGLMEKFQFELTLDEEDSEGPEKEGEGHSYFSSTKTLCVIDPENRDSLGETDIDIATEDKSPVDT
Chain of Guanine nucleotide-binding protein G(i) subunit alpha-1 (Homo sapiens) (P63096 whole entry, looked up): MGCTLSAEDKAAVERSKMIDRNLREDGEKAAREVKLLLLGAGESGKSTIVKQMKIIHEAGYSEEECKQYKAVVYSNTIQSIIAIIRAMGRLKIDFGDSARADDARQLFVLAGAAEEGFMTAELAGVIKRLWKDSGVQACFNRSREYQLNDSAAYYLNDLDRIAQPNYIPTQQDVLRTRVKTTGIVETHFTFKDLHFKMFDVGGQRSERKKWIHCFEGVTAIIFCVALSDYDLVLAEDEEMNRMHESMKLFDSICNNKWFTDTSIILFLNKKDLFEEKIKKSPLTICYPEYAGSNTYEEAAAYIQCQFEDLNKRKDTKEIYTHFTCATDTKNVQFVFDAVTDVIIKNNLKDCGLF

In the case of `CC[C@H](OC(C)=O)C(C[C@H](C)NC)(c1ccccc1)c1ccccc1`, the Potency result in test [1] is “inactive”.

As for `O=C1C[C@@H]2OCC=C3CN4CC[C@]56c7ccccc7N1[C@H]5[C@@H]2[C@H]3C[C@@H]46`, the outcome in test [2] was inactive.

For the compound `CN1[C@@H]2CC[C@H]1CC(OC(=O)C(CO)c1ccccc1)C2` (stereo partly drawn), the Potency result in test [1] is “inactive”.

With `C=CCC1(C(C)CCC)C(=O)NC(=O)NC1=O` (stereo not drawn), in test [1], the Potency result was “inactive”.

In the case of `COC1=CC=C2[C@H]3Cc4ccc(OC)c5c4[C@@]2(CCN3C)C1O5` (stereo partly drawn), the Potency entry in test [1] is “inactive”.

Take `Cc1ccnc(-n2c(C)cc(/C=C3\C(=O)NC(=S)N(C)C3=O)c2C)c1`: the Potency in [3] is 29900 nM (active). Moreover, the call in test [4] and in test [5] was inactive.

Regarding `CC1[C@H]2Cc3ccc(O)cc3[C@]1(C)CCN2C` (stereo partly drawn), in [1], the Potency result was “inactive”.

In the case of `Cc1ccc2c(c1)[C@]13CCCC[C@@H]1[C@@H](C2)N(C)CC3`, in test [1], the Potency entry was “inactive”.

For `C[C@H]1[C@@H]2Cc3ccc(O)cc3[C@]1(C)CCN2CCc1ccccc1`, the Potency entry in [1] is “inactive”.

Turning to `COc1ccc2c3c1OC1C(O)C=CC4[C@@H](C2)N(C)CC[C@]314` (stereo partly drawn), in test [1], the Potency result is “inactive”.

For the compound `CNC[C@H](O)c1ccc(OC(=O)C(C)(C)C)c(OC(=O)C(C)(C)C)c1`, the Potency entry in [6] is “inactive”.

For the compound `Cc1ccccc1`, the Potency result in test [7] and in test [8] was “inactive” each time.

As for `COc1cc(-c2ccc(-[n+]3nc(-c4ccccc4)nn3-c3ccc([N+](=O)[O-])cc3)c(OC)c2)ccc1-[n+]1nc(-c2ccccc2)nn1-c1ccc([N+](=O)[O-])cc1`, the results for the Potency in test [9] and in test [10] were 28700 nM (active) and 5620 nM (active), respectively.

Consider `CC1(Cn2ccnn2)[C@H](C(=O)O)N2C(=O)C[C@H]2S1(=O)=O` (stereo partly drawn), for which, in test [8], the Potency was 12600 nM (active).

For `CC(=O)[O][Sn]([c]1ccccc1)([c]1ccccc1)[c]1ccccc1`, the Potency in test [11] was 1990 nM (active); in test [12] it was 1580 nM (active); in [13] it was 281 nM (active); in [14] it was 281 nM (active).

On to `C[C@@H]1C[C@H]2CC[C@H](O2)[C@H](C)C(=O)O[C@@H](C)C[C@@H]2CC[C@@H](O2)[C@@H](C)C(=O)O[C@H](C)C[C@H]2CC[C@H](O2)[C@H](C)C(=O)O[C@@H](C)C[C@@H]2CC[C@@H](O2)[C@@H](C)C(=O)O1`, for which the Potency in test [12] is 14100 nM (active); in test [13] it was 88.9 nM (active); in test [14], 99.7 nM (active). Besides, the result in test [15] was inactive.

In the case of `C[C@@]12C=CC(=O)C=C1CC[C@@H]1C2=CC[C@]2(C)[C@@H]1CC[C@H]2C(=O)CN1CCN(c2cc(N3CCCC3)nc(N3CCCC3)n2)CC1`, the Potency result in [16] and in test [6] was “inactive” each time. Further, the Potency in [17] was 3160 nM (active). Further, the result in test [18] and in test [19] was inactive.

For the compound `O=C(O[C@@H]1Cc2c(O)cc(O)cc2O[C@@H]1c1cc(O)c(O)c(O)c1)c1cc(O)c(O)c(O)c1`, the Potency in [20] was 12600 nM (active).

As to `CCC(C(=O)O)C1OC(C(C)C(O)C(C)C(=O)C(CC)C2OC3(C=CC(O)C4(CCC(C)(C5CCC(O)(CC)C(C)O5)O4)O3)C(C)CC2C)C(C)CC1C` (stereo not drawn), the Potency in test [10] is 60.5 nM (active).
